Data published in PubChem BioAssay (NCATS).
Inconclusive results are not listed. Active and inactive are the calls of the source. Calls come from the whole dose curve; as a rule, active = well fitted cell-killing curve with a large enough effect; inconclusive = small, poorly fitted or top-dose-only effect, or effect the other way; inactive = no such curve, though single readings can be large or run the other way.

Assay: Quantitative highthroughput screen to assess conditional lethalithy of NOMO1 cells grown in Human Plasma-Like Medium with dialyzed fetal bovine serum (HPLM+ds) (AID 1963878); note: nearly all actives have a fitted effect of over 35% in size
Details: NOMO1 AML cells in HPLM+ds, CellTiter-Glo viability, 48 h; series mostly up to 45.8 µM; viability: at the top concentration
Text: Assay Provider: Jason Cantor Ph.D.
Department of Biochemistry
University of Wisconsin-Madison, Madison, WI, USA
Chemical screening studies have identified drug sensitivities across hundreds of cancer cell lines but most putative therapeutics fail to translate. Discovery and development of drug candidates in models that more accurately reflect nutrient levels in human blood is a major challenge. Here we performed high-throughput screens in conventional versus Human Plasma-Like Medium (HPLM) to identify compounds that were "missed" when screening using the artificial culture condition. Sets of conditional anticancer compounds spanned phases of clinical development and included non-oncology drugs were assessed. […] We also traced conditional phenotypes for several chemotherapeutics to availability of HPLM-specific metabolites and confirmed others for compounds whose reported targets are encoded by nonessential genes. Our findings establish generalizable strategies for exploiting conditional lethality in HPLM to reveal therapeutic candidates and mechanisms of action in cancer cells.
Described herein are the results of each viability screens against three cell lines: NOMO1 (an acute myeloid leukemia cell line); P12-Ichikawa (a T-cell acute lymphoblastic leukemia); and SEM (a B-cell ALL). Each assay was screened using 3 different cell culture media: homemade human plasma-Like medium with 10% dialyzed fetal bovine serum (HPLM+ds); RPMI1640 with 10% untreated FBS and 5mM glucose (RPMI+s); and RPMI1640 with 10% dialyzed fetal bovine serum and 5 mM glucose (RPMI+ds).
PROTOCOL TABLE (as described by Inglese J, Shamu CE and Guy RK. 2007)
SEQUENCE No. (e.g., 1, 2, 3, etc.); […] (e.g., Cells, Incubation, Reagent, etc.); VALUE and DESCRIPTION.
1; Cells; 5 uL; white, solid bottom 1536-well Greiner assay plate.
2; Compounds; 23 nL; Kalypsis pin tool (Wako USA) equipped with a 1536-well pin head to transfer to the assay plates.
3; Incubation; 48 hours; 37C incubation.
4; Reagent; 3 uL; CellTiter Glo (Promega).
5; Incubation; 5 min, room temperature
6; Detection; Luminescence, Viewlux PerkinElmer.
NOTES (numbers refer to Sequence numbers above)
1. Briefly, 5 ul of cell reagent was dispensed using a Multidrop Combi Dispenser. The NOMO1 and SEM cells were plated at 500 cells/well and the P12-Ichikawa line at 1000 cells/well.
2. After seeding the cells, 23 nL of MIPE 4.1 library compounds (in DMSO) were added to each plate using a Kalypsys 1536 Pintool dispenser. Bortezomib at final concentration of […] and DMSO were added to each plate as positive and negative controls respectively. For each screen, MIPE 4.1 compounds were added over an eleven-point concentration range […] in 3-fold dilutions.
3. Each plate was covered with a stainless steel gasketed lid to prevent evaporation and incubated for 48 hour at 37C, 95% relative humidity, and 5% CO2.
4-5. Three microliter CellTilter-GloTM luminescent substrate mix (Promega) reagent was added to the assay plate and incubated at room temperature for 5 min.
6. The luminescence signal was measured using a ViewLux (PerkinElmer) multiplate reader with a 2 second exposure time per plate. Data for each compound were normalized as percent viability such that measurements for DMSO and the empty well controls in each plate were defined as 100% and 0%, respectively.
Potency is the fitted concentration of half-maximal effect.

Structure (SMILES) | viability | Potency
CC(=O)OCC(CCn1cnc2cnc(N)nc21)COC(C)=O | 96.8% (inactive) | –
COc1ccc2c3c1OC1C[C@@H](O)C=C[C@@]31CCN(C)C2 (stereo not given in full) | 105% (inactive) | –
COCCNCCCn1c(C(=O)CF)c(-c2ccc(C)cc2)c2c(N)ncnc21 | 97.8% (inactive) | –
O=C1C(c2c(O)[nH]c3ccccc23)=Nc2ccccc21 | 94.6% (inactive) | –
C[C@H](NC(=O)Cc1cc(F)cc(F)c1)C(=O)N[C@H](C(=O)OC(C)(C)C)c1ccccc1 | 103% (inactive) | –
CC(C)[N+]1(C)[C@@H]2CC[C@H]1CC(OC(=O)C(CO)c1ccccc1)C2 (stereo not given in full) | – | 13.2 µM (active)
Cc1ccccc1C(C(=O)NC1CCCCC1)N(C(=O)CNc1ccc(C#N)cc1)c1cccc(F)c1 (stereo not given) | 90.7% (inactive) | –
CC(C)c1cc(-c2n[nH]c(=O)n2-c2ccc3c(ccn3C)c2)c(O)cc1O | – | 0.105 µM (active)
CC(C)(Sc1ccc(CCN(CCCCC2CCCCC2)C(=O)NC2CCCCC2)cc1)C(=O)O | 101% (inactive) | –
C[C@H](CCC(=O)O)[C@H]1CC[C@H]2[C@H]3[C@@H](CC[C@]12C)[C@@]1(C)CC[C@@H](O)C[C@H]1C[C@@H]3O | 79.7% (inactive) | –
COC(=O)C1C2CC3c4[nH]c5cc(OC)ccc5c4CCN3CC2CC(OC(=O)c2cc(OC)c(OC)c(OC)c2)C1OC (stereo not given) | 78.1% (inactive) | –
CCC(=O)N[C@H]1CC[C@H](C(=O)N(C)c2ccc(-c3nc4ccccc4o3)cc2)C1 | 78.8% (inactive) | –
CC(C)(O)CCc1ccc(OCc2cc(-c3cccc(OC(F)F)c3)c3ncccc3c2)cc1 | 104% (inactive) | –
COc1cc(Nc2ncc(F)c(Nc3ccc4c(n3)NC(=O)C(C)(C)O4)n2)cc(OC)c1OC | – | 4.69 µM (active)
CC(C(=O)O)c1ccc(-c2ccccc2)c(F)c1 (stereo not given) | 81% (inactive) | –
C[C@@H]1O[C@@H](O[C@H]2CC[C@@]3(C)[C@H](CC[C@@H]4[C@H]3C[C@@H](O)[C@]3(C)[C@@H](C5=CC(=O)OC5)CC[C@]43O)C2)C[C@H](O)[C@@H]1O[C@H]1C[C@H](O)[C@H](O[C@H]2C[C@H](O)[C@@H](O)[C@@H](C)O2)[C@H](C)O1 (stereo in doubt) | – | 0.191 µM (active)
O=C1C(Cl)=C(NCCN2CCOCC2)C(=O)c2ncccc21 | – | 14.8 µM (active)
O=C(CS(=O)Cc1ccco1)NCC=CCOc1cc(CN2CCCCC2)ccn1 (stereo not given) | 90.5% (inactive) | –
COc1cc([C@@H]2c3cc4c(cc3[C@@H](O[C@@H]3O[C@@H]5CO[C@@H](C)O[C@@H]5[C@H](O)[C@@H]3O)[C@H]3COC(=O)[C@H]23)OCO4)cc(OC)c1O | – | 1.87 µM (active)
COCCCOc1ccnc(CS(=O)c2nc3ccccc3[nH]2)c1C (stereo not given) | 95.9% (inactive) | –

Structure (SMILES) | viability | Potency
O=C(Nc1nc2ccccc2n1CCN1CCOCC1)c1cccc([N+](=O)[O-])c1 | 110% (inactive) | –
CCC(=O)O[C@]1(C(=O)SCF)[C@H](C)C[C@H]2[C@@H]3C[C@H](F)C4=CC(=O)C=C[C@]4(C)[C@@]3(F)[C@@H](O)C[C@@]21C | 77.3% (inactive) | –
Cc1c(CCOc2ccc(C(=O)O)cc2)c2cc(Cl)ccc2n1C(c1ccccc1)c1ccccc1 | 71.8% (inactive) | –
CN(C)c1ccc(C2Nc3ccc4ccccc4c3C3=C2C(=O)CC(C)(C)C3)cc1Br (stereo not given) | 94.2% (inactive) | –
C=CC(=O)Nc1cc2c(Nc3ccc(F)c(Cl)c3)ncnc2cc1OCCCN1CCOCC1 | – | 3.32 µM (active)
COc1ccnc2[nH]cc(C(=O)C(=O)N3CCN(C(=O)c4ccccc4)C[C@@H]3C)c12 | 97.5% (inactive) | –
CC(C)(C)COc1ccc(-n2cc(C(=O)O)cn2)cc1C#N | 95.7% (inactive) | –
Cc1ccc(/C=N/NC(=O)c2ccccc2Oc2ccccc2)o1 | 86.9% (inactive) | –
O=C(NC1CCOCC1)c1ccc(-c2cc(-c3cn[nH]c3-c3ccccn3)ccn2)cc1 | 104% (inactive) | –
COc1ccc(-n2c(C)c([N+](=O)[O-])c3ccc(O)cc32)cc1 | 71.9% (inactive) | –
C[N+](C)(C)CC(=O)O | 100% (inactive) | –
CC(=O)[C@H]1CC[C@H]2[C@@H]3CCC4=CC(=O)CC[C@]4(C)[C@H]3CC[C@]12C | 115% (inactive) | –
C[C@@H]1COCCN1c1cc(C2(S(C)(=N)=O)CC2)nc(-c2ccnc3[nH]ccc23)n1 (stereo not given in full) | – | 1.17 µM (active)
CC1(O)CC(c2nc(-c3ccc4ccc(-c5ccccc5)nc4c3)c3c(N)nccn23)C1 (stereo not given) | – | 2.35 µM (active)
CN(N=O)C(=O)N[C@H]1C(O)OC(CO)[C@@H](O)[C@H]1O (stereo not given in full) | 88.1% (inactive) | –
CCN(c1ccccc1)c1cc(NC)[n+](C)c(C)n1 | 107% (inactive) | –
COc1ccc2c(c1)c(CC(=O)OCC(=O)O)c(C)n2C(=O)c1ccc(Cl)cc1 | 102% (inactive) | –
C=C1C(=O)[C@@]23C(CC[C@@H]1[C@H]2O)[C@@]12CO[C@]3(O)[C@@H](O)[C@@H]1C(C)(C)CC[C@@H]2O (stereo not given in full) | – | 18.7 µM (active)
C[C@H](NC(=O)Cc1cc(F)cc(F)c1)C(=O)N[C@@H]1C(=O)N(C)c2ccccc2-c2ccccc21 | – | 4.69 µM (active)
O=C(O)Cc1cccc(OCCCN(Cc2cccc(C(F)(F)F)c2Cl)CC(c2ccccc2)c2ccccc2)c1 | 102% (inactive) | –
